The full data set covers some 7,900 targets. This sample favours those with a hit. About 0.6% of all pairs of compound and target were hits.
Assays:
Assay in all cases: log2 fold change, soluble protein after heating vs DMSO (PISA); higher = thermal stabilisation; K562 cells, 10 uM, 30 min; active = over 0.2 and 3.5 SD of the protein, either way, in both replicates (recomputed)
[1] = compound: COC1=CC=C(C=C1)CN2C=CC3=C2C=C(C=C3)C(=O)NO
Summary of the method: (§1)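 K562 cells at 2×10^6 cells/mL were exposed to 10 μM compound for 30 min, then aliquots were heated for 3 min across 48°C-58°C, pooled, and extracted in PBS containing 0.5% NP-40 at 4°C. The supernatant after 21,000xg for 90 min was taken as soluble protein and measured by TMTpro 16plex LC-MS/MS with channel sums equalised. Thermal stability is reported relative to control samples, with values from duplicates. Fold changes are given on a log2 scale.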

[2] = compound: CON(C)C(=O)N1N=C(c2cc(F)ccc2F)S[C@@]1(CCCN)c1ccccc1 [filanesib]
Summary of the method: as §1

[3] = compound: CO[C@H]1C[C@@H]2CC[C@@H](C)[C@@](O)(O2)C(=O)C(=O)N2CCCC[C@H]2C(=O)O[C@H]([C@H](C)C[C@@H]2CC[C@H](n3cnnn3)[C@H](OC)C2)CC(=O)[C@H](C)/C=C(\C)[C@@H](O)[C@@H](OC)C(=O)[C@H](C)C[C@H](C)/C=C/C=C/C=C/1C [zotarolimus]
Summary of the method: as §1

[4] = compound: COc1cc(C(=O)O)ccc1NC(=O)[C@@H]1N[C@@H](CC(C)(C)C)[C@](C#N)(c2ccc(Cl)cc2F)[C@H]1c1cccc(Cl)c1F [idasanutlin]
Summary of the method: as §1

[5] = compound: COc1cc(Nc2ncc3c(n2)-c2ccc(Cl)cc2C(c2c(F)cccc2OC)=NC3)ccc1C(=O)O [alisertib]
Summary of the method: as §1

[6] = compound: COc1cc2nc(-c3cc(F)ccc3O)nc(N[C@@H]3CNC[C@H]3C(C)(C)O)c2cc1OC
Summary of the method: as §1

[7] = compound: COc1cc2ncnc(Nc3ccc(F)c(Cl)c3)c2cc1OCCCN1CCOCC1 [gefitinib]
Summary of the method: as §1

[8] = compound: COc1cccc2cc(-c3nc([C@H]4CC[C@H](C(=O)O)CC4)n4ncnc(N)c34)[nH]c12
Summary of the method: as §1

[9] = compound: CS(=O)(=O)CCNCc1ccc(-c2ccc3ncnc(Nc4ccc(OCc5cccc(F)c5)c(Cl)c4)c3c2)o1 [lapatinib]
Summary of the method: as §1

[10] = compound: CS(=O)(=O)N1CCN(Cc2cc3nc(-c4cccc5[nH]ncc45)nc(N4CCOCC4)c3s2)CC1 [pictilisib]
Summary of the method: as §1

Measured: log2 fold change

TRABD (UniProt Q9H4I3)
inactive: [1] 0.001 | [2] 0.051 | [3] 0.11 | [4] 0.167 | [5] -0.109 | [6] 0.198 | [7] 0.149 | [8] -0.006 | [9] 0.081 | [10] 0.15

TRMT61A (UniProt Q96FX7)
inactive: [1] 0.083 | [2] 0.136 | [3] 0.077 | [4] 0.025 | [5] -0.017 | [6] -0.192 | [7] -0.051 | [8] -0.057 | [9] 0.03 | [10] -0.18

TPP1 (UniProt O14773)
inactive: [1] 0.024 | [2] -0.175 | [3] 0 | [4] -0.008 | [5] 0.168 | [6] -0.072 | [7] -0.039 | [8] 0.087 | [9] -0.026 | [10] 0.011

TMEM106B (UniProt Q9NUM4)
inactive: [1] 0.021 | [2] 0.06 | [3] -0.082 | [4] -0.032 | [5] -0.012 | [6] -0.027 | [7] 0.04 | [8] 0.057 | [9] -0.005 | [10] 0.027

UBE3D (UniProt Q7Z6J8)
inactive: [1] -0.005 | [2] 0.08 | [3] -0.033 | [4] -0.009 | [5] -0.088 | [6] -0.022 | [7] 0.035 | [8] 0.009 | [9] -0.069 | [10] 0.139

USP15 (UniProt Q9Y4E8)
UniProt Q9Y4E8, sequence (Q9Y4E8 whole entry, looked up): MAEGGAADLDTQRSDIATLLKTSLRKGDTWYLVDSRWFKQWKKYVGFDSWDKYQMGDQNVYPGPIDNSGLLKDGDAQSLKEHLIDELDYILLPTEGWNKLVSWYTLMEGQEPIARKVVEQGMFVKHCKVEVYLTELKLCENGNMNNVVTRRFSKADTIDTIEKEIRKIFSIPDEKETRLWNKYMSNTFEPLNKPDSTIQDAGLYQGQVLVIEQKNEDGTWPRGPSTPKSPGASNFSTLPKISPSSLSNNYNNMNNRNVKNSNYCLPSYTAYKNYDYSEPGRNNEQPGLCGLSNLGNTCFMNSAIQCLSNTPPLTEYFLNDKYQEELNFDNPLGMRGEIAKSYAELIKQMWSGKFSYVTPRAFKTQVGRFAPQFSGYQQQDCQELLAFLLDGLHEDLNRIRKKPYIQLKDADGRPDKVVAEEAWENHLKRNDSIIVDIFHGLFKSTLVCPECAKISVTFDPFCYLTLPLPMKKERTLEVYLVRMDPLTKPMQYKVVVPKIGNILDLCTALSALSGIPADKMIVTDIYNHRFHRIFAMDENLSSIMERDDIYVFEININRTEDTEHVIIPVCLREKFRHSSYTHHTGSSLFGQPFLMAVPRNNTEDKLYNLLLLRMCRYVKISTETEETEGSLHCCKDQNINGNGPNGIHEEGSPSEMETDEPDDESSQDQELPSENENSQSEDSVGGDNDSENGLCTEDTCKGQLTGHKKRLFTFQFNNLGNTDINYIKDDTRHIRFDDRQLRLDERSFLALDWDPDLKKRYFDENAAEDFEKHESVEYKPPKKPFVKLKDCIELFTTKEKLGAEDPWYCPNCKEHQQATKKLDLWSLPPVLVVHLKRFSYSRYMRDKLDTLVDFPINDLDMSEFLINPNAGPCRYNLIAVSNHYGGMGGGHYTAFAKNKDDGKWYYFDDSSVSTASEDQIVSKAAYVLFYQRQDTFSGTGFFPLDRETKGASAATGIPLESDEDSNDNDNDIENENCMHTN
inactive: [1] 0.027 | [2] -0.004 | [3] 0.051 | [4] -0.018 | [5] -0.043 | [6] 0.016 | [7] 0.028 | [8] -0.05 | [9] -0.021 | [10] -0.027

UGGT1 (UniProt Q9NYU2)
inactive: [1] -0.041 | [2] -0.008 | [3] 0.012 | [4] -0.014 | [5] -0.07 | [6] 0.009 | [7] -0.006 | [8] -0.01 | [9] 0.035 | [10] -0.005

UBAP1 isoform 4 (UniProt Q9NZ09)
UniProt Q9NZ09, sequence (Q9NZ09 whole entry, looked up): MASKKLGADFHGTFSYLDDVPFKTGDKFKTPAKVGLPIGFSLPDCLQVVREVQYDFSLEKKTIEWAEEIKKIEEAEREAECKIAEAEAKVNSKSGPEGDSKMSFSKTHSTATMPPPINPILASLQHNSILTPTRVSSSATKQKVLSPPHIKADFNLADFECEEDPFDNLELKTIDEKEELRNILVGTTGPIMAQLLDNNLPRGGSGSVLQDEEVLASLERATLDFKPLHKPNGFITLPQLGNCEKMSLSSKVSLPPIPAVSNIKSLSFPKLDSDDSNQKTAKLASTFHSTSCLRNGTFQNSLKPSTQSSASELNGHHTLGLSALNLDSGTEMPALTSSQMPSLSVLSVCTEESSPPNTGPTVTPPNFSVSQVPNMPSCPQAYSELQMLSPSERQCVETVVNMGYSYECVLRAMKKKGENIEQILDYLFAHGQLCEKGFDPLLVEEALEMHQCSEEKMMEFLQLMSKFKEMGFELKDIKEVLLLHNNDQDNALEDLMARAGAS
inactive: [1] -0.018 | [2] 0.078 | [3] 0.045 | [4] -0.014 | [5] -0.034 | [6] -0.017 | [7] 0.088 | [8] -0.018 | [9] 0.23 | [10] -0.005

TNPO1 (UniProt Q92973)
UniProt Q92973, sequence (Q92973 whole entry, looked up): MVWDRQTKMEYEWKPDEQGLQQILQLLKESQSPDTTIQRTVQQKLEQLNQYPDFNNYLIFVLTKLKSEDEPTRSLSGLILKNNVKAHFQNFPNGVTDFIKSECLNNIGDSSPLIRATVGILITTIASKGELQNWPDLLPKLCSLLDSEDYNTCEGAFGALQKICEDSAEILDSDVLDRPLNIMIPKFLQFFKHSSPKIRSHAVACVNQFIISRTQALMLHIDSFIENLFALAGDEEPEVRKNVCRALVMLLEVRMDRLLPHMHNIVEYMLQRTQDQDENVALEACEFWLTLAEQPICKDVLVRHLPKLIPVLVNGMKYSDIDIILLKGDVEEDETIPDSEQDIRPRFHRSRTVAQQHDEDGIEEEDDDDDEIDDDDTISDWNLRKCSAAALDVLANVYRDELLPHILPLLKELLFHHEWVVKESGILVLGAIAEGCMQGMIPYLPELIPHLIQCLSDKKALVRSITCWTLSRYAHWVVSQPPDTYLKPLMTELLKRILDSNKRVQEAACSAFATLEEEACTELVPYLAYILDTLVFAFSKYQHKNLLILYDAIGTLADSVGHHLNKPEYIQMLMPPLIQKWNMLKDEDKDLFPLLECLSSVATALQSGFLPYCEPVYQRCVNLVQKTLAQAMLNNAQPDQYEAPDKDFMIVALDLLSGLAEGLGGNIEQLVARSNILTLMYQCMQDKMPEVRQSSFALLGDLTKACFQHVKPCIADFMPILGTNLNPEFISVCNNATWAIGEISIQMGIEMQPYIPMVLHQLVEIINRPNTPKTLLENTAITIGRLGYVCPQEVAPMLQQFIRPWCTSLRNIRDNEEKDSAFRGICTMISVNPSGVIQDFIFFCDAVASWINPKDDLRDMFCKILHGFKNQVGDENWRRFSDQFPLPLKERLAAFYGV
inactive: [1] -0.008 | [2] -0.096 | [3] 0.012 | [4] -0.023 | [5] -0.074 | [6] -0.156 | [7] -0.001 | [8] -0.012 | [9] -0.005 | [10] -0.02

UBAP2L isoform 5 (UniProt Q14157)
inactive: [1] -0.026 | [2] -0.014 | [3] -0.03 | [4] -0.047 | [5] -0.034 | [6] 0 | [7] -0.019 | [8] 0.012 | [9] 0 | [10] -0.015

VTI1A (UniProt Q96AJ9)
UniProt Q96AJ9, sequence (Q96AJ9 whole entry, looked up): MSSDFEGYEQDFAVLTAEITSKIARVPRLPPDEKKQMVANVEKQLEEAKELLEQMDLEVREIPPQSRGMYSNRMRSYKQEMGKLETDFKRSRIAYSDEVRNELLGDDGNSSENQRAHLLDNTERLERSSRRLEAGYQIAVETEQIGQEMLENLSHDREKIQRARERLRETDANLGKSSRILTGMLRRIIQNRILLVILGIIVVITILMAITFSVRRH
inactive: [1] 0.014 | [2] -0.015 | [3] -0.024 | [4] -0.023 | [5] -0.039 | [6] -0.003 | [7] 0.024 | [8] 0 | [9] 0.021 | [10] -0.022

VPS11 (UniProt Q9H270)
inactive: [1] -0.019 | [2] -0.038 | [3] 0.053 | [4] -0.063 | [5] -0.022 | [6] -0.032 | [7] -0.005 | [8] -0.041 | [9] -0.045 | [10] -0.013

VRK1 (UniProt Q99986)
inactive: [1] 0.098 | [2] -0.07 | [3] -0.123 | [4] -0.119 | [5] 0.06 | [6] 0.316 | [7] -0.018 | [8] -0.003 | [9] -0.059 | [10] 0.086

UBE2E3 (UniProt Q969T4)
UniProt Q969T4, sequence (Q969T4 whole entry, looked up): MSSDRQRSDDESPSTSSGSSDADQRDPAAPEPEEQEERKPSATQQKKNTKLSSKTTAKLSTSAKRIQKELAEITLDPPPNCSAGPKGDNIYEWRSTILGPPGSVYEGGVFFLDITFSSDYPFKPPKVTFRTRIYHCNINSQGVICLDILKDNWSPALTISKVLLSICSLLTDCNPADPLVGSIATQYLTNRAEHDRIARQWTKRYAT
inactive: [1] -0.077 | [2] -0.046 | [3] -0.013 | [4] -0.075 | [5] -0.045 | [6] 0.108 | [7] -0.076 | [8] 0.022 | [9] -0.021 | [10] 0.089

UBC (UniProt P0CG48)
UniProt P0CG48, sequence (P0CG48 whole entry, looked up): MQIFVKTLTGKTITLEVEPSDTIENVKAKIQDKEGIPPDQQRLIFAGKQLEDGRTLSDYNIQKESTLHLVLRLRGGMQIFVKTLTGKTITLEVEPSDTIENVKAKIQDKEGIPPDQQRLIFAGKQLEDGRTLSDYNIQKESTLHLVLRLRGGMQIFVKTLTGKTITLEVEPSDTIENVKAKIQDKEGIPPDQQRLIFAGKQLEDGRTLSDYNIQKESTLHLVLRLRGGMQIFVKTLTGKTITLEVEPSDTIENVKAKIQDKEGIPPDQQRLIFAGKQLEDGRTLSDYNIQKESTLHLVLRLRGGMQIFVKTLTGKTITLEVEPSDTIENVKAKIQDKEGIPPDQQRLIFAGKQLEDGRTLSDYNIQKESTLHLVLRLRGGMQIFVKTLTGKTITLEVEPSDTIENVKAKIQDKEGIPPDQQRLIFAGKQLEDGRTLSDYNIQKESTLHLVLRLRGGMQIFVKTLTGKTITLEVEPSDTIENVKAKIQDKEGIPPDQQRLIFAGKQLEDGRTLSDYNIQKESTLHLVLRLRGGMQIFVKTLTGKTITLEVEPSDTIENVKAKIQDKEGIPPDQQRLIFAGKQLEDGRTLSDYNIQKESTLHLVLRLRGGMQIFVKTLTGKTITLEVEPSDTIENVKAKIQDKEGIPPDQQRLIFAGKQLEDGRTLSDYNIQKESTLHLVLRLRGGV
inactive: [1] -0.064 | [2] 0.09 | [3] 0.048 | [4] 0 | [5] -0.002 | [6] 0.06 | [7] 0.038 | [8] 0.018 | [9] -0.101 | [10] 0.008

UHRF1BP1 (UniProt Q6BDS2)
inactive: [1] -0.025 | [2] 0.079 | [3] 0.161 | [4] -0.029 | [5] -0.033 | [6] 0.104 | [7] 0.045 | [8] 0.037 | [9] 0.038 | [10] 0.032

UBAP2L isoform 1 (UniProt Q14157)
inactive: [1] 0.016 | [2] -0.014 | [3] 0.011 | [4] 0.059 | [5] -0.05 | [6] 0.213 | [7] 0.074 | [8] 0.103 | [9] -0.248 | [10] -0.114

TOE1 (UniProt Q96GM8)
inactive: [1] -0.06 | [2] 0.246 | [3] 0.023 | [4] 0.032 | [5] -0.075 | [6] 0.039 | [7] 0.014 | [8] -0.162 | [9] 0.076 | [10] -0.054

UFL1 (UniProt O94874)
inactive: [1] 0.029 | [2] -0.022 | [3] 0.025 | [4] -0.108 | [5] -0.074 | [6] 0.212 | [7] 0.003 | [8] -0.071 | [9] -0.017 | [10] 0.016

USO1 isoform 2 (UniProt O60763)
inactive: [1] 0.009 | [2] -0.054 | [3] 0.034 | [4] -0.054 | [5] -0.037 | [6] -0.031 | [7] 0.003 | [8] 0.01 | [9] 0.016 | [10] 0.014

VPS33B (UniProt Q9H267)
inactive: [1] 0.027 | [2] 0.011 | [3] 0.026 | [4] -0.036 | [5] -0.116 | [6] -0.046 | [7] 0.118 | [8] -0.147 | [9] 0.011 | [10] -0.035

U2AF1 isoform 2 (UniProt Q01081)
inactive: [1] 0.165 | [2] 0.034 | [3] 0.043 | [4] 0.055 | [5] -0.019 | [6] 0.06 | [7] 0.036 | [8] 0.045 | [9] 0 | [10] 0.069

VPS18 (UniProt Q9P253)
inactive: [1] -0.011 | [2] 0.009 | [3] 0.024 | [4] -0.053 | [5] -0.102 | [6] -0.017 | [7] -0.028 | [8] -0.041 | [9] 0.033 | [10] -0.07

WAPL isoform 3 (UniProt Q7Z5K2)
UniProt Q7Z5K2, sequence (Q7Z5K2 whole entry, looked up): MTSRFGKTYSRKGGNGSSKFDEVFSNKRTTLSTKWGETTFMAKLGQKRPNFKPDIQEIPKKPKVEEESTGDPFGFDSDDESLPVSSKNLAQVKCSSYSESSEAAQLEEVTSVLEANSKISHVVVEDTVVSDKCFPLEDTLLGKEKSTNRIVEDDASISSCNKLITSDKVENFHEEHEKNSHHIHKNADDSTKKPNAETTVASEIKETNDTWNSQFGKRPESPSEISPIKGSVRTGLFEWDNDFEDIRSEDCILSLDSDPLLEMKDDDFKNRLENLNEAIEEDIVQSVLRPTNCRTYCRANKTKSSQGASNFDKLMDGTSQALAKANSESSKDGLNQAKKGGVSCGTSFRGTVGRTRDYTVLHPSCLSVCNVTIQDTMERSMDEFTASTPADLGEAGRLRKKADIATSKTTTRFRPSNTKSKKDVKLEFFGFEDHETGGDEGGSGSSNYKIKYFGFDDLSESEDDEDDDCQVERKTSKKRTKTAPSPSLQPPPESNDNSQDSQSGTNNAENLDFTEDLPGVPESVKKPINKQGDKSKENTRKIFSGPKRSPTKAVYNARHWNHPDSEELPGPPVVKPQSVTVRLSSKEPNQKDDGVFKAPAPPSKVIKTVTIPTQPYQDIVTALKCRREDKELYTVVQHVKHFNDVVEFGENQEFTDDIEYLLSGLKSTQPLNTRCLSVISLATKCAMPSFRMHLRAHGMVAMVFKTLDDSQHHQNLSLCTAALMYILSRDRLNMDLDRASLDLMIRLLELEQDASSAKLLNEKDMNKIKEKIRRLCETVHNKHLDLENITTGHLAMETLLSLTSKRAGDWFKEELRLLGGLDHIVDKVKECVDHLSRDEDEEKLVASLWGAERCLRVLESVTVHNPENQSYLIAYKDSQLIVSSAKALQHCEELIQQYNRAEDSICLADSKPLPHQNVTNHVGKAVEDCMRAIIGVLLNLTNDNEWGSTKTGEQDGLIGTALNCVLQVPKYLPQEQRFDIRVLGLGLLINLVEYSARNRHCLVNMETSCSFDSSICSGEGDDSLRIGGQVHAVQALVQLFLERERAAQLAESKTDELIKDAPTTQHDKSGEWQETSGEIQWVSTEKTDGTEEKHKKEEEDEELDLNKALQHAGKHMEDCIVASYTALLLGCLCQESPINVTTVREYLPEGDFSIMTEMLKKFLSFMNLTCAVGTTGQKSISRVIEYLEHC
inactive: [1] 0.052 | [2] -0.009 | [3] 0.128 | [4] -0.027 | [5] 0.038 | [6] -0.273 | [7] -0.006 | [8] -0.003 | [9] 0 | [10] 0.027

TRMT10C (UniProt Q7L0Y3)
inactive: [1] -0.045 | [2] -0.031 | [3] 0.016 | [4] -0.107 | [5] -0.033 | [6] 0.018 | [7] 0.039 | [8] 0.005 | [9] -0.033 | [10] 0.007

TRIP10 (UniProt Q15642)
inactive: [1] 0.054 | [2] 0.01 | [3] -0.007 | [4] -0.061 | [5] -0.026 | [6] 0.083 | [7] -0.014 | [8] -0.04 | [9] 0.021 | [10] 0.033

UBE2S (UniProt Q16763)
UniProt Q16763, sequence (Q16763 whole entry, looked up): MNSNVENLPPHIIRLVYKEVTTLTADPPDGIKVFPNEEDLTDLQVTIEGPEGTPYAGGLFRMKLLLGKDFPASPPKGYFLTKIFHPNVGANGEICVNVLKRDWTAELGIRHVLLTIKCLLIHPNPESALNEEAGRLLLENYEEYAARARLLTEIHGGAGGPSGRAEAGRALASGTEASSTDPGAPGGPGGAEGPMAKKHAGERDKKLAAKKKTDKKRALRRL
inactive: [1] 0.003 | [2] 0.01 | [3] 0.045 | [4] -0.05 | [5] 0.015 | [6] 0.053 | [7] -0.009 | [8] 0.001 | [9] -0.035 | [10] 0.058

UBIAD1 (UniProt Q9Y5Z9)
inactive: [1] -0.063 | [2] -0.038 | [3] -0.246 | [4] -0.039 | [5] -0.054 | [6] -0.008 | [7] 0.077 | [8] 0.013 | [9] 0.082 | [10] 0.103

TUT4 (UniProt Q5TAX3)
inactive: [1] -0.265 | [2] 0.092 | [3] -0.237 | [5] -0.02 | [6] 0.158 | [7] 0.051 | [8] -0.025 | [9] 0.021 | [10] 0.009

VPS33A (UniProt Q96AX1)
inactive: [1] 0.018 | [2] -0.096 | [3] 0.033 | [4] -0.039 | [5] -0.037 | [6] 0.014 | [7] -0.033 | [8] -0.039 | [9] 0.015 | [10] -0.083

— the supplement of paper PMC10849652
